FMDV antiviral = High Throughput Screening for Foot and Mouth Disease Virus Antivirals; hit rate 1.2% among 410,000; Potency, µM (series often up to 57.9 µM), inactives show top-dose activity change, negative = inhibition, hits mostly inhibitors; FMDV antiviral cell-based qHTS; calls by dose curve; tested in HEK293T cells; further: read-out not given here; potency means the concentration at half of the fitted maximal effect; nearly all actives have a fitted effect of over 45% in size
AmpC no deterg = qHTS Inhibitors of AmpC Beta-Lactamase (assay without detergent) | Potency, µM (series often up to 57.1 µM), for inactives: at the top dose activity change, negative = inhibition, hits mostly inhibitors | AID 485341, 2010 | AmpC nitrocefin hydrolysis, absorbance 480 nm, 0.0001% Triton | P00811 | hit rate 0.52% among 330,000;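 further: potency means the concentration at half of the fitted maximal effect; plate controls were no compound for no effect and no enzyme for full effect; nearly all actives have a fitted effect of over 20% in size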
Target sequence (P00811 whole entry, looked up): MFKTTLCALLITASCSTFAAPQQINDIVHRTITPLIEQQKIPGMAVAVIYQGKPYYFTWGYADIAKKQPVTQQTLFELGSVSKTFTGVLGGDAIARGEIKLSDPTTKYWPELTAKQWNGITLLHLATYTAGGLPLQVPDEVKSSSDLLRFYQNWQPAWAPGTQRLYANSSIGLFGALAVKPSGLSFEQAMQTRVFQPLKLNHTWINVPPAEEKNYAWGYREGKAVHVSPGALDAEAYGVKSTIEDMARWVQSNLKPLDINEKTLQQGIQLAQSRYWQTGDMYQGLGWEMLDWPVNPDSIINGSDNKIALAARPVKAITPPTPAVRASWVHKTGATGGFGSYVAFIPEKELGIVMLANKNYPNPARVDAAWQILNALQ
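20 mM phosphate pH 7.0 + 0.01% (detergent screen) or 0.0001% Triton X-100; 5.3 nM AmpC reagent; cpd preinc 15 min RT; nitrocefin (800 uM stock) to start; A480 q20 s × 4 min; Activity was normalised to no-enzyme and no-compound control wells.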
HCMV antiviral = qHTS Assay for inhibitors of the human cytomegalovirus (HCMV); HFF cells, HCMV-luciferase reporter, 72 h; hits give low values; activity change, negative = inhibition, % at 57.5 µM; hit rate 4.5% among 410,000; in the data active means activity change below about -60%; inconclusive means no clear call, values can overlap the other calls; inactive means above about -39%
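After 16 h attachment at 37C, HFF cells received test compound and HCMV-luciferase (1 PFU/cell); reporter luminescence read 72 h later, data normalized against buffer-only and known inhibitor Salinomycin.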
HCV inh = qHTS Assay for Inhibitors of Hepatitis C Virus (HCV); Potency, µM (doses to about 41.8 µM), without a hit: at the top dose activity change, negative = inhibition, actives largely listed as inhibitors; hit rate 3.4% among 340,000; Huh7.5.1 HCVcc-Cre infection, luciferase reporter, 44 h; AID 651820, 2012; further: potency means the concentration at half of the fitted maximal effect
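Seed cells (1,000/well) for 4 h; treat with compound and infect with HCVcc-Cre, moi about 0.5. Incubate 44 h, then detect luciferase activity.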
AmpC inh detg = qHTS Inhibitors of AmpC Beta-Lactamase (assay with detergent). AmpC hydrolysis of nitrocefin, absorbance 480 nm, 0.01% Triton. AID 485294, 2010. P00811. Potency, µM (titrated, usually from 114 µM), for inactives: top-dose activity change, negative = inhibition, most hits filed as inhibitors. hit rate 0.041% among 370,000;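 further: potency means the concentration at half of the fitted maximal effect; 0% = no-compound wells and -100% = no-enzyme wells; nearly all actives have a fitted effect of over 25% in size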
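AmpC (5.3 nM in the dispensed reagent) in 20 mM phosphate pH 7.0 with 0.01% (detergent screen) or 0.0001% Triton X-100 was preincubated with compounds for 15 min at room temperature. Nitrocefin was then added from an 800 uM solution, and hydrolysis was followed at 480 nm.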
* = called active by the depositor; [ ] = remark or other dose. Sampled rows, rich in hits. Any-hit rate of the full collection: about 7.3%. Unless noted, the call rests on the fitted dose curve; in most records, active means well fitted curve in the direction sought with a large enough effect; inconclusive means small, poorly fitted or top-dose-only effect, or another doubt; inactive means no such curve, though single readings can be large; an effect the other way counts as inactive or inconclusive. Unless noted, on the % scale 0 is the no-effect control and ±100 the full control effect.

Results for CCOc1ccc(NC(=O)COC(=O)CNC(=O)c2ccc(-c3ccccc3)cc2)cc1 ?
FMDV antiviral: 23%; AmpC no deterg: -19%; HCMV antiviral: 0; HCV inh: -4%; AmpC inh detg: 3%

Results for O=C(O)c1ccccc1Nc1ccccc1 ?
FMDV antiviral: -11%; AmpC no deterg: -18%; HCMV antiviral: -5; HCV inh: 5µM*; AmpC inh detg: -19%

Results for COc1ccc2c(c1)CCc1c(C(=O)Nc3ccc(F)c(Cl)c3)noc1-2 ?
FMDV antiviral: 13%; HCMV antiviral: 64; AmpC inh detg: 26%

How did Cc1ccc(Cl)cc1NC(=O)CNC(=O)N1CC(=O)Nc2ccccc21 do in these assays?
FMDV antiviral: -9%; AmpC no deterg: -12%; HCMV antiviral: 10; HCV inh: 9%; AmpC inh detg: 3%

How did COC(=O)c1cc(C(=O)c2ccccc2)n2c(=O)/c(=C\N(C)C)sc12 do in these assays?
FMDV antiviral: -17%; AmpC no deterg: -5%; HCMV antiviral: 0; HCV inh: inconclusive; AmpC inh detg: -6%

Results for O=C(CCCO)N/N=C/c1ccccc1[N+](=O)[O-] ?
FMDV antiviral: 38%; AmpC no deterg: -44%; HCMV antiviral: inconclusive; HCV inh: 16%; AmpC inh detg: -22%

How did O=C(Nc1cc(S(=O)(=O)N2CCOCC2)ccc1N1CCCC1)C1CC1 do in these assays?
FMDV antiviral: -5%; AmpC no deterg: -10%; HCMV antiviral: -4; HCV inh: -1%; AmpC inh detg: 0%

How did CC(Sc1nnc(-c2cccnc2)n1-c1ccccc1F)C(=O)N1CCCc2ccccc21 (stereo unspecified) do in these assays?
AmpC no deterg: 65%; HCMV antiviral: -65*; HCV inh: 6%; AmpC inh detg: -8%

Results for COc1cc(C(=O)NNC(=O)COc2cccc(F)c2)ccc1OCC(=O)N1CCOCC1 ?
FMDV antiviral: -23%; AmpC no deterg: -34%; HCMV antiviral: -70*; HCV inh: -6%; AmpC inh detg: inconclusive

How did CC(C)(Oc1ccc(Br)cc1)C(=O)Nc1cc(-c2nc3ccccc3[nH]2)ccc1Cl do in these assays?
FMDV antiviral: -12%; HCMV antiviral: -16; AmpC inh detg: -2%

Results for COC(=O)c1cc(CNC(=O)c2ccccc2)cc(NC(=O)c2ccccc2OC)c1 ?
FMDV antiviral: 6%

Results for COc1cccc(Cn2c(SCC(=O)N(C)c3ccccc3)nc3ccccc32)c1 ?
FMDV antiviral: inconclusive; HCMV antiviral: -60*; AmpC inh detg: 3%

What do the screens show for `FC(F)(F)c1cccc(-c2nc3nc(Cl)c(Cl)nc3[nH]2)c1`?
FMDV antiviral: -23%; AmpC no deterg: -56%; HCV inh: 11µM*; AmpC inh detg: -1%

How did O=c1c(Cl)c(N2CCCCC2)cnn1-c1nc2ccccc2[nH]1 do in these assays?
FMDV antiviral: inconclusive; AmpC no deterg: -24%; HCMV antiviral: -61*; HCV inh: -6%; AmpC inh detg: 5%

How did COc1ccc(C2C(Oc3ccccc3)C(=O)N2c2ccc(C)c(C)c2)cc1OC (stereo unspecified) do in these assays?
FMDV antiviral: -5%; HCMV antiviral: -4; HCV inh: 11µM*

What do the screens show for `O=C(NCCN1CCOCC1)c1cc2ccccc2oc1=O`?
FMDV antiviral: 27%; AmpC no deterg: -9%; HCMV antiviral: -20; HCV inh: 3.2µM*; AmpC inh detg: 2%

What do the screens show for `COCCC(=O)N1CCC(n2nccc2NC(=O)c2ccccc2C)CC1`?
FMDV antiviral: 17%; AmpC no deterg: -16%; HCMV antiviral: -26; HCV inh: 13%; AmpC inh detg: -15%

What do the screens show for `Cc1ccc(-n2nc3c(N4CCC(C(=O)NCCc5cccs5)CC4)nnc(C)c3c2C)cc1`?
FMDV antiviral: 25µM*; AmpC no deterg: 129%; HCMV antiviral: -83*; HCV inh: inconclusive; AmpC inh detg: 5%

How did CCOC(=O)c1ccccc1NC(=O)COC(=O)CCNS(=O)(=O)c1cccs1 do in these assays?
FMDV antiviral: 4%; AmpC no deterg: -5%; HCMV antiviral: -17; HCV inh: 8%; AmpC inh detg: inconclusive

Results for CCCCCCn1c(O)c(/C=N/N2CCCCCC2)c(=O)[nH]c1=O ?
FMDV antiviral: -2%; AmpC no deterg: -20%; HCMV antiviral: -64*; HCV inh: -13%; AmpC inh detg: inconclusive

Results for COc1ccc(S(=O)(=O)NC(C(=O)NCCc2ccccn2)C(C)C)cc1 (stereo unspecified) ?
FMDV antiviral: -4%; AmpC no deterg: -13%; HCMV antiviral: -66*; HCV inh: 21%; AmpC inh detg: 0%

Results for CN(c1ccc(C(=O)Nc2cccnc2)cc1)S(=O)(=O)c1ccccc1 ?
FMDV antiviral: inconclusive; AmpC no deterg: -22%; HCMV antiviral: -71*; HCV inh: inconclusive; AmpC inh detg: 1%

Results for COc1ccc(/C=C/C2=CC(C)(C)NC(=S)N2)cc1 ?
FMDV antiviral: -25%; AmpC no deterg: 8.9µM*; HCMV antiviral: inconclusive; HCV inh: inconclusive; AmpC inh detg: -6%

How did COc1ccc(-c2cc(=O)c3ccccc3[nH]2)cc1 do in these assays?
FMDV antiviral: 22%; AmpC no deterg: -23%; HCMV antiviral: 17; HCV inh: 5%[8.37 µM]; AmpC inh detg: -20%

Results for Cc1nc2cccc(C(=O)Oc3ccc([N+](=O)[O-])cc3)c2o1 ?
FMDV antiviral: -21%; AmpC no deterg: -1%; HCMV antiviral: 54; HCV inh: 12%; AmpC inh detg: -6%

Results for CCOC(=O)c1c(-c2ccc(OC)cc2)oc2ccc(OCC(N)=O)cc12 ?
FMDV antiviral: -14%; AmpC no deterg: -1%; HCMV antiviral: -10; HCV inh: 2.2µM*; AmpC inh detg: 0%

What do the screens show for `CC(C)CNc1nnnc2c1sc1nc(N3CCOCC3)c3c(c12)CC(C)(C)SC3`?
FMDV antiviral: inconclusive; AmpC no deterg: -25%; HCMV antiviral: inconclusive; HCV inh: 10µM*; AmpC inh detg: 3%

Results for CCOc1cc([C@@H]2C[C@H]3CN(c4ccccc4)C(=O)[C@]34CCCN24)ccc1OC ?
FMDV antiviral: 4%; AmpC no deterg: 44%; HCMV antiviral: -69*; HCV inh: inconclusive; AmpC inh detg: 8%

What do the screens show for `O=C(COC(=O)CCN1C(=O)/C(=C\C=C\c2ccccc2)SC1=S)Nc1cc(F)ccc1F`?
FMDV antiviral: inconclusive; AmpC no deterg: -20%[2.29 µM]; HCMV antiviral: -62*; HCV inh: 4%; AmpC inh detg: 1%
